Experimental data reported in ChEMBL document CHEMBL3988442, “University of Dundee, Small-Polar-MMV Screening Library” (2021).
Among all 48,000 compounds or so, about 13,000 (27%) showed an effect of 50% or more. This is one part of the list.

test system: Wolbachia pipientis; test: Anti-Wolbachia Cell-Based Screen; type: functional; parameters: scale not given: in the data most compounds retested in dose-response had high values; conditions: 5 µM

| Compound | Percent Effect |
| --- | --- |
| CC1(C)CN(C(=O)c2cc(F)cc3[nH]cnc23)CCS1 | 94.05% |
| O=C(c1nc(N2CCCC2)ncc1Cl)N1CCN(Cc2ccsc2)CC1 | 11.05% |
| Cc1n[nH]c(C)c1CCNC(=O)Nc1ccc(S(C)(=O)=O)cc1 | 3.499% |
| C[C@@H]1CN(C2(C(=O)N3CCSCC3)Cc3ccccc3C2)C[C@H](C)O1 | 1.613% |
| COc1ccc(-c2ccnc3nc(N4CCCC4)[nH]c(=O)c23)cc1OC | 143.1% |
| O=C(O)c1c[nH]c2cc(NS(=O)(=O)c3cccc(Cl)c3F)ccc12 | -1.912% |
| N#Cc1cnc(NCc2cccc(C(=O)N3CCCC3)c2)c(Cl)c1 | -5.94% |
| CN(Cc1n[nH]c(=O)n1Cc1ccco1)S(C)(=O)=O | 13.53% |
| CC(C)c1ccc(C(=O)O)cc1S(=O)(=O)Nc1ccc(=O)n(C)c1 | -9.9% |
| CS(=O)(=O)c1ccc(-c2ccccc2C(=O)O)cc1 | 122% |
| Cc1ccsc1CNC(=O)Nc1ccn(CCN2CCOCC2)n1 | -52.79% |
| CC(C)(C)c1oc(C(N)=O)cc1CN1CCCCC1CN1CCOCC1 (centres undefined) | -21.84% |
| Cc1ccc(N2CC[C@H]3O[C@H](C(=O)N4CCCCO4)CC[C@H]32)nn1.O=C(O)C(F)(F)F | 105.7% |
| COc1ccc(C[C@H]2CN(Cc3ccoc3)CC[C@H]2OC)cc1.O=C(O)C(F)(F)F | 63.46% |
| CN1CCCN(c2cnn(Cc3ccncc3)c(=O)c2)CC1 | -30.12% |
| CCOC(=O)CC1CCCCN1C(=O)CCc1cc(Cl)no1 (centres undefined) | -3.772% |
| COCCN(C)CC(=O)N1C[C@H]2CC[C@@H]1CN(C(=O)c1ccncc1)C2 | 3.629% |
| CCc1csc(C2CCCN(C(=O)c3ncccn3)C2)n1 (centres undefined) | 104% |
| Cc1cccc(NCCNc2ccc(C#N)cn2)n1 | 14.53% |
| O=C(O)Cc1cccc(-n2ccnc2-c2ccc(Cl)s2)c1 | 1.594% |
| Cc1occc1C(=O)NCC(=O)N(C)CCCOc1ccc(F)cc1 | -0.7534% |
| CNC(=O)CN(C(=O)c1ccccc1)[C@H]1C[C@H]2CCOC[C@H]2C1 | 119.3% |
| CC(C)N(CCO)C(=O)C1CCC(=O)N(CCc2ccc(Cl)cc2)C1 (centres undefined) | -6.406% |
| CS(=O)(=O)N1CCC(NC(=O)COc2ccc(Cl)cc2)CC1 | 131.2% |
| CC(=O)NC[C@]1(O)CCN(C(=O)c2ccc3c(c2)OCO3)C[C@H]1O | 124.1% |

| Compound | Percent Effect |
| --- | --- |
| O=C(Cc1ccccn1)N1CCC2(CC1)CN(CC1CC1)C(=O)CO2.O=C(O)C(F)(F)F | 15% |
| COC1CCCN(C(=O)NCC(F)F)C1 (centres undefined) | -0.267% |
| Cc1nccn1-c1cccc(C2CCCN2S(=O)(=O)c2cn(C)cn2)n1 (centres undefined) | -2.327% |
| CC1=C[C@@H](CN2CCOCC2)[C@H](C(C)C)C[C@H]1Cc1nnc(C)o1 | -6.193% |
| COCc1cc(N(CC(F)F)C2CC2)n2ncnc2n1 | -15.21% |
| CN(CCCNS(=O)(=O)N1CCC2(CC1)OCCO2)c1ccccc1 | 15.24% |
| Cc1cnn(CCNc2ncnc3c2CCN(CC2CCOC2)CC3)c1 (centres undefined) | 11.29% |
| COc1ccc(NC(=O)NC(C)c2nc[nH]n2)cc1 (centres undefined) | -2.331% |
| NC(=O)N1CCCN(CCc2nc(-c3cccc(Cl)c3)no2)CC1 | 5.099% |
| Cc1ccsc1-c1nc(CN(C)Cc2cc[nH]n2)c(C)o1 | 11.99% |
| Cn1c(C(=O)NS(C)(=O)=O)ccc1-c1ccccc1 | -9.851% |
| CNC(=O)[C@@]12CCO[C@@H]1CCN(Cc1scnc1C)C2.O=C(O)C(F)(F)F | -1.55% |
| CC(C)COC(C)C(=O)N1CCN(S(C)(=O)=O)CC1 (centres undefined) | -15.22% |
| Cc1cnc(CN2CCCC(c3cc(C(F)(F)F)[nH]n3)C2)cn1 (centres undefined) | -5.55% |
| COCCCNC(=O)Cc1cc(-c2ccc3c(c2)OCO3)on1 | 2.22% |
| Cn1nccc1C1CCN(Cc2csc(-c3ncccn3)n2)CC1 | 5.984% |
| Cc1ccc(N2CC[C@@]3(O)CCN(S(C)(=O)=O)C[C@H]3C2)nn1 | -14.46% |
| Cc1ccc2c(c1)OCCCC2NCc1nccn1CC(C)C (centres undefined) | -15.26% |
| O=S(=O)(N1CCC(n2cccc2)CC1)N1CCCC1c1ccco1 (centres undefined) | -32.64% |
| CCCc1nnc(N2CCN(c3cccc(C)c3C)CC2)o1 | 106.7% |
| Cc1nnc(CN(C)CCc2nc(-c3cccc(Cl)c3)no2)n1C | -15.48% |
| CN(C)C(=O)NC1COC2(CCN(C(=O)c3ccc(Cl)cc3)CC2)C1 (centres undefined) | -7.709% |
| Cn1c(=O)ccn(CC(=O)Nc2cnccc2O)c1=O | -3.574% |
| O=C1CC(N(C(=O)c2ccc3c(c2)CCC3)C2CC2)C(=O)N1 (centres undefined) | -12.36% |
| CC(C)(C)c1csc(CNC(=O)C2NCCc3[nH]cnc32)n1 (centres undefined) | -12.08% |

| Compound | Percent Effect |
| --- | --- |
| CCC[C@@H]1CN(C(=O)c2ccccc2-c2ncc[nH]2)C[C@H]1N(C)C | 29.83% |
| CCOCCCC(=O)NS(=O)(=O)c1ccc(C)s1 | -11.1% |
| COCCN1CCC(N(Cc2noc(C3CC3)n2)C(C)=O)C1 (centres undefined) | 0.8027% |
| Cc1ccc(NS(=O)(=O)c2ccc(C#N)cc2)c(CN(C)C)c1 | 3.683% |
| Cc1ccc(CN2CC[C@H]3OCC[C@@H](C(=O)NCC4CC4)[C@@H]3C2)o1 | -3.1% |
| CCCSc1ncc(C2CC(=O)NCc3nc4ccccn4c32)cn1 (centres undefined) | 2.221% |
| c1cc(CNCc2ccnc(N3CCOCC3)c2)c2c(c1)OCCO2 | -3.552% |
| CCNC(=O)C1CCN(Cn2nc(-c3ccc(F)cc3)oc2=O)CC1 | 109.5% |
| CS(=O)(=O)N1CCCCC12CCCN(Cc1nccs1)C2.O=C(O)C(F)(F)F (centres undefined) | -3.648% |
| c1ccc(CCN2CCN(c3ccc4nncn4n3)CC2)nc1 | -2.088% |
| Cc1ccc(CN(C)c2nccc(-c3cn(C)nc3C)n2)o1 | -5.707% |
| O=C(c1cscn1)N1CCC2(COc3ncccc3S(=O)(=O)N2)C1 (centres undefined) | 87.78% |
| CN1C[C@@H](n2cnc(-c3ccccc3)c2-c2c[nH]cn2)C[C@H]1C(=O)O | -2.319% |
| CSc1cccc(CN2CCC(CCC(=O)NC3CC3)CC2)c1 | 0.2093% |
| COc1ccc(Cl)cc1NCC(=O)NCCNc1ncccn1 | 100.4% |
| Oc1cccc(-c2cc(C3CCN(Cc4cncnc4)C3)ccn2)c1 (centres undefined) | -2.47% |
| Cc1cc(F)ccc1C(=O)N1CCN(C)C2(CCC(=O)N(C)CC2)C1 (centres undefined) | 91.8% |
| Cc1cccc(C2(CNC(=O)C(C)S(C)(=O)=O)CCCC2)c1 (centres undefined) | 0.1525% |
| CCc1nnc(Nc2cc(C)nc(C3CCN(c4cnccn4)C3)n2)s1 (centres undefined) | 134.1% |
| CC(C)NC(=O)N1CCC2(CC(=O)N(c3cccc(C#N)c3)C2)C1 (centres undefined) | -3.038% |
| Fc1ccc(C(CNc2ccncn2)N2CCCCC2)cc1 (centres undefined) | 113.6% |
| CCN(CC1CCOC1)C(=O)c1ccccc1S(=O)(=O)CC (centres undefined) | 111.1% |
| CCN(C(=O)CN(CC(N)=O)C(C)C)C1=CCCC1 | 4.298% |
| COCCNC(=O)CN1CCN(c2nc3cc(C)ccc3o2)CC1 | -13.48% |
| CCOc1ccnc(N2CCN(C(=O)C(C)(C)C#N)CC2)n1 | 0.4658% |

| Compound | Percent Effect |
| --- | --- |
| O=C(CCn1ccc2ncccc2c1=O)N1CCCC1 | -7.075% |
| c1ccc(-c2nc(CCNCc3ccncc3)co2)cc1 | 91.06% |
| Cc1cnc(CCNC(Cc2ccncc2)C(F)(F)F)s1 (centres undefined) | 4.089% |
| CC(=O)Nc1ccc(Oc2cccc(CN3CCCC3)c2)cc1 | -8.686% |
| Cc1cn2c(n1)CCC(NC(=O)Cn1cncn1)C2 (centres undefined) | 119.2% |
| CC(=O)N1CC(=O)N(c2cnn(C)c2)CC12CCN(Cc1cccs1)C2.O=C(O)C(F)(F)F (centres undefined) | 106.8% |
| Cc1ccc2nc(NCCCN3CCCCCC3=O)n(C)c(=O)c2c1 | 5.904% |
| Cc1nc2sccn2c1C(=O)N1CCn2nc(C(=O)NC3CC3)cc2C1 | 8.039% |
| Cc1nc2n(n1)CC(NCc1cc(Cl)c3c(c1)OCCO3)CC2 (centres undefined) | 95.39% |
| CCNC(=O)[C@@H]1C[C@H](N)CN1c1cc(C(F)(F)F)nc(N2CCCC2)n1 | -17.39% |
| O=C(O)c1ccc(CN2CCCC(Cc3ccn[nH]3)C2)cc1 (centres undefined) | 99.33% |
| Cc1cc(NC(=O)C(C)Nc2cccc(COCc3ccco3)c2)on1 (centres undefined) | 82.63% |
| O=S(=O)(Nc1cnc(N2CCOCC2)nc1)c1ccc(C(F)(F)F)cc1 | -10.38% |
| CCc1cc(N(C)Cc2[nH]nc3c2CCC3)nc(N2CCOCC2)n1 | 17.45% |
| CCNC(=O)CN1CCC(c2cc(OC)cc(OC)c2)C1 (centres undefined) | -11.46% |
| COc1cccn(CC(=O)N(C)Cc2ccoc2)c1=O | -6.863% |
| Cc1cc(N2CCN(C(=O)C(C)n3ccnc3C(C)C)CC2)cc(C)n1 (centres undefined) | 8.833% |
| O=C(C1CCN(Cc2nc(-c3ccco3)no2)CC1)N1CCCC1 | 109.9% |
| CC(C)COCC(C)NC(=O)NCc1cccc(-n2cncn2)c1 (centres undefined) | 11.71% |
| COc1ccccc1N1CC(NC(=O)Cn2cc(C)nn2)CC1=O (centres undefined) | 83.28% |
| Cc1cc(N2CCCC2Cn2nc(C)cc2C)n2ncnc2n1 (centres undefined) | 10.49% |
| CC(Cn1ccnc1)NC(=O)C1(c2ccc(F)cc2)CC1 (centres undefined) | 6.075% |
| O=C(c1cnco1)N1CCC(Cc2ccc3ncccc3c2)CC1 | 111% |
| COc1ccnc(CN2CCC(O)(c3ccc(C)cn3)CC2)c1OC | -7.822% |
